Only some compounds are listed: those with a hit (about 21% of all), similar ones and a draw of the others.
Shiga toxin inh = blocks Shiga toxin action in Vero cells; Vero cells, Shiga toxin protein synthesis inhibition reporter; inhibition, % at 38.7 µM; 290,000 compounds, 9.2% hits; AID 2315; in the data active = inhibition mostly above about 28%, no sharp cut-off; inactive = mostly below about 43%
Pf growth 48h = P. falciparum growth inhibition at 48 hours (one generation) | P. falciparum luciferase growth in erythrocytes, 48 h | Potency, µM (highest dose often 28.7 µM), most hits filed as inhibitors | AID 504832 | 310,000 compounds, 5.9% hits
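Luminescence readout; reporter = integrated firefly luciferase in P. falciparum. RBC culture at 2% hematocrit, 0.1% parasitemia final, 37 C/5% CO2; decreased signal taken as growth inhibition.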
HCV inhibitor = inhibitors of hepatitis C virus infection; Potency, µM (series often up to 41.8 µM), actives largely listed as inhibitors; Huh7.5.1 HCVcc-Cre infection, luciferase reporter, 44 h; 340,000 compounds, 3.4% hits; AID 651820
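A cell-based infection assay in which seeded cells (1,000 per well) receive test compound after 4 h, are inoculated with HCVcc-Cre at approximately 0.5 moi, and are incubated 44 h before luminescence detection.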
Cycloheximide cs = counter-screen for Shiga toxin inhibitors: cycloheximide protein synthesis inhibition; cell reporter, cycloheximide protein synthesis inhibition counterscreen; max response, %; 300,000 compounds, 12% hits; AID 2314; in the data active = max response mostly above about 13%, no sharp cut-off; inactive = mostly below about 14%; also: read at 38.3 µM for the half of the compounds with a filed dose
AMA1-RON2 inh = inhibitors of Plasmodium falciparum AMA1-RON2 interaction. AlphaScreen AMA1-biotinylated RON2 peptide binding. Potency, µM (highest dose often 58.2 µM), usual class: inhibitors. 360,000 compounds, 0.2% hits; also: nearly all actives have a fitted effect of over 45% in size
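AMA1 (3D7) with his tag at 25 nM final met compounds first, then biotinylated RON2 peptide at 25 nM; detection used donor plus acceptor beads, 10 µg/mL apiece, read by AlphaScreen after 30 min at room temperature.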
Pf growth 96h = inhibits malaria parasite growth, 96 h; P. falciparum luciferase reporter growth, 96 h; Potency, µM (doses to about 28.7 µM), actives largely listed as inhibitors; 320,000 compounds, 6.9% hits
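Luminescence readout: decreased luciferase signal marks inhibited growth of reporter-expressing P. falciparum in infected red cells (2% hematocrit, 0.05% parasitemia final), exposed to compound two generations (96 h, 37 C, 5% CO2).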
Numbers stand for hits; - = inactive; ? = inconclusive; . = no result given; [ ] = dose if it differs, or a comment. Unless noted, calls follow the shape of the dose curve; as a rule, active = well fitted curve in the direction sought with a large enough effect; inconclusive = small, poorly fitted or top-dose-only effect, or another doubt; inactive = no such curve, though single readings can be large; an effect the other way counts as inactive or inconclusive.

SMILES | Shiga toxin inh | Pf growth 48h | HCV inhibitor | Cycloheximide cs | AMA1-RON2 inh | Pf growth 96h
Cc1nc2ccc(NC(=O)NCCCO)cc2s1 | 48.5 | - | - | 15.6 | - | -
O=C(CNC(=O)c1ccc(Br)o1)NCc1ccc(Cl)cc1 | - | - | - | - | - | -
CC(=O)C[C@H](O)CC(=O)[C@@H]1OC(=O)CCCCCCc2ccccc21 | . | - | - | . | - | -
CCN(C[C@H]1N[C@@](Cc2ccccc2)(C(=O)OC)[C@H]2C(=O)N(C)C(=O)[C@@H]12)C(=O)NC(C)C | . | . | - | . | - | .
C=CCNCCCCOc1ccc(OCc2ccccc2)cc1 | 59.6 | - | ? | 47.9 | - | -
CCn1c(=O)c(C(=O)NCCN2CCCCC2)c(O)c2ccccc21 | - | 8.3µM | ? | - | - | -
CC(C)Oc1ccccc1/C=N/n1nnnc1N | . | . | - | . | - | .
CCOc1cc(C=NNC(=O)N(c2ccccc2)c2ccccc2)ccc1O | . | . | . | . | - | .
Cc1ccc2c(c1)/C(=N/OC(=O)c1ccc(F)cc1)CCS2 | - | - | - | - | - | -
CCC(C)Sc1ccc([C@@H]2[C@@H]3C(=O)N(C)C(=O)[C@@H]3[C@]3(C(=O)OC)CCCCN23)cc1 (some centres undefined) | . | ? | - | . | - | ?
CC(=O)Nc1ccc(Nc2nc(-c3sc(NC(C)=O)nc3C)cs2)cc1 | - | ? | 11µM | - | - | ?
Cc1nc2ccccc2c2oc(C(=O)N3CCC(C)CC3)cc12 | 60.3 | - | - | 20.4 | - | -
COc1ccc(Br)cc1C(=O)Nc1cc(C)cc(C)c1 | - | - | 5.62µM | - | - | ?
CCOC(=O)C(Cc1cc(N)c(Oc2ccc(OC)cc2)c(N)c1)NC(C)=O (centres undefined) | . | . | - | . | - | .
CCOc1cccc(CNCCO)c1OCc1ccc(Cl)cc1 | - | ? | ? | - | - | ?
CC1CCN(C(=O)C2CCN(S(=O)(=O)c3ccc4c(c3)CC(C)N4C(=O)C3CC3)CC2)CC1 (centres undefined) | - | 9.28µM | ? | - | - | -
Cc1ccc(NC(=O)c2ccc3snnc3c2)cc1C | 74 | - | - | 37 | - | ?
O=C(O)c1nn(CC(=O)N2CCN(S(=O)(=O)c3ccc(Cl)cc3)CC2)c(=O)c2ccccc12 | - | - | - | - | - | -
CCCn1cc(CN2CCC(n3nccc3NC(=O)c3ccc4c(c3)OCO4)CC2)c(C)n1 | - | - | - | - | - | 9.3µM
Cc1cc(C)n(CCc2nc(-c3ccc(C(C)(C)C)cc3)cs2)n1 | - | - | - | - | - | ?
CCOC(=O)c1c(C)nc2sc(C(N)=O)c(N)c2c1-c1ccc(OC)cc1 | - | - | ? | - | - | .
CCOC(=O)c1cccc(NC(=S)NCc2ccc(C)cc2)c1 | - | - | - | - | - | -
COc1ccc(Cc2nc3ccc(C(=O)NCCCSC)cc3o2)cc1OC | 39 | - | - | 45 | - | 2.9µM
CC1CCCCN1C(=O)c1cc2c(=O)n3ccccc3nc2s1 (centres undefined) | 52 | - | - | - | - | ?
CS(=O)(=O)N1N=C(c2ccco2)CC1c1ccccc1Cl (centres undefined) | - | - | - | - | - | -
SMILES | Shiga toxin inh | Pf growth 48h | HCV inhibitor | Cycloheximide cs | AMA1-RON2 inh | Pf growth 96h
CCOc1ccccc1CN1CCNC(=O)C1CC(=O)NC1CCCCCCC1 (centres undefined) | . | . | - | . | - | .
C/C(=N/NC(N)=S)c1cc2ccc(O)cc2oc1=O | - | ? | - | - | - | 0.83µM
COc1ccc(C(=O)COC(=O)c2ccccn2)c(OC)c1 | . | . | - | . | - | .
Cc1cc(=O)oc2cc(NC(=O)Cc3ccccc3[N+](=O)[O-])ccc12 | - | - | - | - | - | -
COc1cccc(-n2nnc3c(=O)n(CC(=O)Nc4ccccc4C)cnc32)c1 | - | -[1.15 µM] | - | - | - | -
COCCCNCCCCOc1ccc(OCc2ccccc2)cc1 | 97.4 | ? | 11.2µM | 30.3 | - | -
Cc1cccc(OCCCC(=O)NNC(=O)CCN2CCN(c3ccccc3)CC2)c1 | . | ? | - | . | - | -

Screening results as filed in PubChem BioAssay.
